Assay outcomes (PubChem BioAssay)
Most compounds without a hit are left out; they make up all but 2.9% or so of the library.
S1P4 antag – antagonists of human S1P4 receptor. O95977. S1P4-expressing cells, antagonist mode, reporter read-out. inhibition, % at 4.98 µM. 0.26% of 220,000 active. AID 1510; in the data active means inhibition above about 29%
S1P4 agonist – agonists of human S1P4 receptor; activation, % at 4.98 µM; S1P4-expressing cell line, agonist reporter assay; 0.35% of 220,000 active; AID 1509; O95977; in the data active means activation above about 11%
HSF1 inhib – HSF1 inhibition | NIH3T3-HGL HSE-luciferase, MG132-induced, luminescence 8 h; hits give low values | activity change, negative = inhibition, % at 7.5 µM (by protocol) | 0.77% of 300,000 active | AID 2098;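 active means more than half of replicate wells show activity change below -50%, luminescence cut by over half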;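 further: luciferase reports HSF-1 transcriptional activity via heat shock element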
Hsp70 activator – transcriptional activators of Hsp70 | HeLa Hsp70 promoter luciferase reporter, luminescence; scaled: vehicle 0, proteasome-inhibitor control 100% | activation, % at 10 µM | 0.04% of 200,000 active;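 active means activation above the mean across all tested compounds plus 3 SD, cutoff set per campaign, cut at about 5.5% in these data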
HSF-1 act – increases HSF-1 driven luciferase reporter signal; AID 504408; activation, % at 9 µM; NIH3T3-HGL HSF-1 luciferase reporter, MG132, 8 h; 100% = twice DMSO control signal; 1.7% of 300,000 active;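 active means mean replicate activation of at least 50% with a set share of replicates each reaching 50%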
S1P3 antag-1 – blocks the human S1P3 receptor; Q99500; CHO S1P3 NFAT-BLA reporter, FRET fluorescence, antagonist mode; inhibition, % at 4.98 µM; 0.27% of 170,000 active; AID 485;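 active means inhibition above the plate cutoff, the mean inhibition of test wells on that plate plus 3 SD, cut at about 28% in these data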;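 further: cells challenged with S1P at its EC80 of 0.8 µM; blue over green emission ratio from cleaved BLA substrate after 4 h stimulation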
S1P3 antag-2 – human S1P3 receptor antagonism, confirmation. CHO S1P3 NFAT-BLA reporter, FRET, antagonist mode. 30% of 240 active. shares compounds with S1P3 antag-1. AID 1429. inhibition, % at 4.98 µM;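 active means inhibition above the hit threshold that was computed for the earlier primary screen, cut at about 30% in these data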
Hsp70 act DR – dose response of Hsp70 transcriptional activators. 10% of 70 active. AID 1252. HeLa hsp70.1pr-luc reporter, luciferase luminescence. calls only at 99 µM. shares compounds with Hsp70 activator;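 active means over 50% activation at some tested dose; inactive means under 50% activation at every tested dose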
S1P4 agonist cf – human S1P4 agonism, confirmation. shares compounds with S1P4 agonist. AID 1523. S1P4 agonist cell-based reporter assay. 7% of 740 active. activation, % at 4.98 µM; in the data active means activation above about 12%
S1P1 ag – human S1P1 agonism as S1P4 agonist counter-screen; shares compounds with S1P4 agonist; S1P1 agonist cell-based assay, activation; activation, % at 4.98 µM; 4% of 740 active; in the data active means activation above about 21%
Target sequence (P21453 whole entry, looked up): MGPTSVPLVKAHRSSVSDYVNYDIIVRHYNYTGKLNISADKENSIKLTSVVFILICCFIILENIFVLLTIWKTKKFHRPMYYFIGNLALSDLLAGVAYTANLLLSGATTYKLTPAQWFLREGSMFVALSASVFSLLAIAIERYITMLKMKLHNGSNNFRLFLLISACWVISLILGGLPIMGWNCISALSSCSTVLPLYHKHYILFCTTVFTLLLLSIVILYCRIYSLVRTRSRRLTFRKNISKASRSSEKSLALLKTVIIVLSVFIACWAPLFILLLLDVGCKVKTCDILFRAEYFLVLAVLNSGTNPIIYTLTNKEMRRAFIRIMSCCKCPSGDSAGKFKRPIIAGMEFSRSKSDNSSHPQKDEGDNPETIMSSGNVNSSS
S1P4 antag conf – confirmation of human S1P4 receptor antagonists | 71% of 520 active | S1P4-expressing cell line, antagonist mode, reporter read-out | inhibition, % at 4.98 µM | AID 1524 | shares compounds with S1P4 antag; in the data active means inhibition above about 30%
S1P1 antag – counter-screen for S1P4 antagonists: antagonists of human S1P1 | shares compounds with S1P4 antag | cell-based S1P1 antagonist counterscreen, inhibition | inhibition, % at 4.98 µM | 37% of 520 active | AID 1564; in the data active means inhibition above about 40%;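 further: receptor stimulated with S1P near its EC80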
Each line names hits and unclear results; the compound was inactive in the other large screens (follow-up assays come after a bar, where shown).

CCOc1ccc(-c2c(C)n(-c3ccc(OCC)cc3)c3[n+]2CCCCC3)cc1	S1P3 antag-1 40 (no result: Hsp70 activator) | S1P3 antag-2 inactive
C[C@]12CCC3C(CC[C@H]4C[C@H](N)CC[C@]34C)C1CC[C@H]2O (stereo partly specified)	none (no result: S1P4 antag, S1P4 agonist, Hsp70 activator, S1P3 antag-1)
CC(=O)NC1CC2CCCC(C1)N2 (stereo unspecified)	S1P4 agonist 25 | S1P4 agonist cf inactive | S1P1 ag inactive
O=C(COC(=O)Cc1ccccc1)Nc1ccc(Cl)cn1	S1P3 antag-1 36 | S1P3 antag-2 inactive
CCCCn1c(C)c(C(=O)OCC)c2c(CN3CCOCC3)c(O)ccc21	HSF-1 act 72 (no result: S1P3 antag-1)
C[n+]1ccc(-c2ccncc2)cc1	S1P4 agonist 12 | S1P4 agonist cf inactive | S1P1 ag inactive
CCC(C)NC(=O)c1c(N)n(CC2CCCO2)c2nc3ccccc3nc12 (stereo unspecified)	none
CN1CCc2cc(O)cc3c2[C@H]1Cc1ccc(O)c(O)c1-3	HSF-1 act 78 (no result: S1P4 antag, S1P4 agonist, Hsp70 activator, S1P3 antag-1)
C[C@H]1O[C@@H](O[C@H]2[C@@H](O)C[C@H](O[C@H]3[C@@H](O)C[C@H](O[C@H]4CC[C@@]5(C)[C@H](CC[C@@H]6[C@@H]5CC[C@]5(C)[C@@H](C7=CC(=O)OC7)CC[C@]65O)C4)O[C@@H]3C)O[C@@H]2C)C[C@H](O)[C@@H]1O	none (no result: HSF1 inhib, HSF-1 act)
CCOC(=O)C1=CC(=C2C(=O)N(CC)C(=S)N(CC)C2=O)c2ccccc2O1	none
COc1ccc2c(c1)c(CCN)c(C)n2Cc1ccccc1	none (no result: Hsp70 activator)
COCCNC(=O)c1c(NC(=O)c2ccco2)n(Cc2ccccc2)c2nc3ccccc3nc12	none
CCN(CC)c1ccc(CNCCc2ccc(F)cc2)cc1	none
CC1CN=C(Nc2ccccc2)S1 (stereo unspecified)	HSF-1 act 52
C/C(=N\NC(=O)c1ccncc1)c1c(O)[nH]c(=O)[nH]c1=O	none (no result: S1P4 antag, S1P4 agonist, Hsp70 activator, S1P3 antag-1)
CC(=O)OC1N=C(c2ccccc2)c2ccccc2NC1=O (stereo unspecified)	none (no result: S1P3 antag-1)
COCCCNC(=O)c1c(NC(=O)c2ccccc2Cl)n(Cc2ccccc2)c2nc3ccccc3nc12	S1P4 agonist 12 (no result: S1P3 antag-1) | S1P4 agonist cf inactive | S1P1 ag inactive
S=C1CN=C(c2ccccc2Cl)c2cc(Cl)ccc2N1	S1P4 agonist 27 (no result: S1P3 antag-1) | S1P4 agonist cf inactive | S1P1 ag inactive
CN[C@H]1C[C@H]2O[C@@](C)([C@H]1OC)n1c3ccccc3c3c4c(c5c6ccccc6n2c5c31)C(=O)NC4	S1P4 antag 105, HSF1 inhib -85, S1P3 antag-1 109 | S1P3 antag-2 121 | S1P4 antag conf 117
CCOC(=O)c1c(-n2c(C)cc(C=C3C(=O)NC(=O)NC3=O)c2C)sc2c1CCCC2	S1P4 agonist 12 (no result: S1P3 antag-1) | S1P4 agonist cf 29 | S1P1 ag inactive
COC(=O)C(C)NC(=S)N1CC2C[C@@H](C1)Cn1c2cccc1=O (stereo partly specified)	none (no result: S1P4 antag, S1P4 agonist, Hsp70 activator, S1P3 antag-1)
COC(=O)C[C@]1(C(=O)OC)CN(C#N)N(c2ccc(Cl)cc2)C12c1ccccc1-c1ccccc12	S1P4 antag 55, HSF1 inhib -94, Hsp70 activator 12 (no result: S1P3 antag-1) | Hsp70 act DR inactive | S1P4 antag conf 120 | S1P1 antag 88
O=c1[nH]sc2cc(F)ccc12	S1P4 antag 31 | S1P4 antag conf 91 | S1P1 antag 46
COc1ccc(OC)c(N2C(=O)NC(=O)/C(=C\c3ccc([N+](=O)[O-])s3)C2=O)c1	HSF1 inhib -63
c1ccc2sc(C3CCNCC3)nc2c1	none (no result: S1P4 antag, S1P4 agonist, Hsp70 activator, S1P3 antag-1)
O=P(Oc1ccccc1)(Oc1ccccc1)c1ccccc1	none (no result: Hsp70 activator)
CN1CCC2(CC1)CC(NC=O)c1ccccc1O2 (stereo unspecified)	S1P4 agonist 13 | S1P4 agonist cf inactive | S1P1 ag inactive
C#C[C@]1(O)CCC2C3CCC4=C/C(=N/OCC(=O)NC(C)C(=O)NC(CCSC)C(=O)O)CC[C@]4(C)C3CC[C@@]21C (stereo partly specified)	none (no result: S1P4 antag, S1P4 agonist, Hsp70 activator, S1P3 antag-1)
CC1CN=C(Nc2ccc(N(C)C)cc2)S1 (stereo unspecified)	none (no result: S1P3 antag-1)
CCOc1ccc(-n2c(-c3ccoc3)nc3ccccc3c2=O)cc1	none (no result: S1P3 antag-1)
CC(C)CCNC(=O)c1c(N)n(CC2CCCO2)c2nc3ccccc3nc12 (stereo unspecified)	S1P4 agonist 12 (no result: S1P3 antag-1) | S1P4 agonist cf inactive | S1P1 ag inactive
CC(=O)NC1CC2CCC(C1)N2 (stereo unspecified)	none
CN1C2CCC1/C(=C/c1ccccn1)C(=O)/C2=C\c1ccccn1	Hsp70 activator 18 (no result: HSF1 inhib, HSF-1 act) | Hsp70 act DR active
C[C@H]1C[C@@H](C)C(=O)[C@@H]([C@H](O)CC2CC(=O)NC(=O)C2)C1	HSF1 inhib -69, S1P3 antag-1 84 | S1P3 antag-2 82
CCOP(=O)(Cc1cc(C(C)=O)c(C)o1)OCC	none (no result: Hsp70 activator)
C[C@@H]1O[C@@H](O[C@H]2C[C@@H](O)[C@]3(CO)[C@H]4[C@H](O)C[C@]5(C)[C@@H](C6=CC(=O)OC6)CC[C@]5(O)[C@@H]4CC[C@]3(O)C2)[C@H](O)[C@H](O)[C@H]1O	S1P4 antag 33 | S1P4 antag conf 58 | S1P1 antag inactive
